Results published in PubChem BioAssay (NCI).
About 79,000 compounds went through this panel and 15% of them were active in at least one assay; those are over-represented in the sample as a whole. Unmarked numbers belong to inactive results. Active and inactive are the calls of the source. No stated cut-off is given here; in the data, active means growth inhibition above about 70%; inactive means the rest.

Assay: NCI Yeast Anticancer Drug Screen. Data for the mgt1 strain (AID 153)
Conditions: S. cerevisiae mgt1 mutant growth inhibition; at 100.0 µM; active compounds read high
In short: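 Measured: inhibition of mgt1 yeast growth by compound, normalized to vehicle-treated cultures.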

**Q.** With `O=CC=C(c1ccccc1)c1ccccc1` as the molecule, how does the growth inhibition read?
**A.** Its growth inhibition is 98% (active).

**Q.** Which growth inhibition does the source give for `FC(F)(F)c1nc2nc(Cl)c(Cl)nc2n1CCCN1CCOCC1` here?
**A.** Its growth inhibition is 34%.

**Q.** With `BrCC[P+](c1ccccc1)(c1ccccc1)c1ccccc1` as the molecule, how does the growth inhibition read?
**A.** The growth inhibition was 98% (active).

**Q.** With `N#CSc1ccc(S(N)(=O)=O)cc1` as the molecule, how does the growth inhibition read?
**A.** Its growth inhibition is 46%.

**Q.** Which growth inhibition does the source give for `O=[N+]([O-])c1ccc2nc3ccccc3cc2c1` here?
**A.** The growth inhibition was 86% (active).

**Q.** Which growth inhibition does the source give for `O=C(NC(Nc1ccc(F)c(Cl)c1)(C(F)(F)F)C(F)(F)F)C(C(F)(F)F)C(F)(F)F` here?
**A.** Its growth inhibition is 98% (active).

**Q.** For `O=C(/C=C\c1ccc(Cl)cc1Cl)c1cccs1`, which growth inhibition is on record?
**A.** The growth inhibition was 5%.

**Q.** For `O=C(NCCCCNCCCNC(=O)c1cc(-c2ccccc2)nc2ccccc12)c1cc(-c2ccccc2)nc2ccccc12`, which growth inhibition is on record?
**A.** Its growth inhibition is 94% (active).

**Q.** For `NC(=NCc1ccccc1)N/N=C\c1ccnc2ccccc12`, which growth inhibition is on record?
**A.** The growth inhibition was 76% (active).

**Q.** With `CCCCN(CCCC)CCSc1ccc(Cl)cc1` as the molecule, how does the growth inhibition read?
**A.** The growth inhibition was 73% (active).

**Q.** With `COc1cc(C2C3=C(COC3=O)Oc3cc4c(cc32)OCO4)ccc1O` (centres undefined) as the molecule, how does the growth inhibition read?
**A.** The growth inhibition was 30%.

**Q.** For `C#CCCCc1ccccc1`, which growth inhibition is on record?
**A.** The growth inhibition was 91% (active).

**Q.** Which growth inhibition does the source give for `CCc1ccc(NS(=O)(=O)c2ccccc2)c([N+](=O)[O-])c1` here?
**A.** The growth inhibition was 74% (active).

**Q.** With `COc1ccc(C2c3cc4c(cc3OC(C)(O)C2C)OCO4)c(OC)c1` (centres undefined) as the molecule, how does the growth inhibition read?
**A.** Its growth inhibition is 89% (active).

**Q.** Which growth inhibition does the source give for `COC(=O)c1ccc(CCC2=CC(=O)C(Br)=CC2=O)cc1` here?
**A.** The growth inhibition was 24%.

**Q.** Which growth inhibition does the source give for `NNC(=O)CCc1ccc2ccc3ccccc3c2c1` here?
**A.** Its growth inhibition is 23%.

**Q.** For `Cn1c2ccccc2c(=O)c2cc(NC(=O)CCCCC(=O)Nc3ccc4c(c3)c(=O)c3ccccc3n4C)ccc21`, which growth inhibition is on record?
**A.** The growth inhibition was 46%.

**Q.** Which growth inhibition does the source give for `CC(CC(C)(C)[N+](C)(C)C)[N+](C)(C)C` (centres undefined) here?
**A.** The growth inhibition was 0%.

**Q.** Which growth inhibition does the source give for `CC1CCN(CCC(=O)c2ccc(Cl)cc2)CC1` here?
**A.** The growth inhibition was 52%.

**Q.** For `CCCCCCCCCCCCCCC(C(=O)[O-])[n+]1ccccc1` (centres undefined), which growth inhibition is on record?
**A.** The growth inhibition was 95% (active).

**Q.** For `CNC1C(OC2C(OC3C(O)C(O)C(N=C(N)N)C(O)C3N=C(N)N)OC(C)C2(O)CO)OC(CO)C(O)C1O` (centres undefined), which growth inhibition is on record?
**A.** Its growth inhibition is -9%.

**Q.** Which growth inhibition does the source give for `O=C(O)c1ccccc1-c1ccccc1C(=O)Nc1ccc2c(c1)Cc1ccccc1-2` here?
**A.** The growth inhibition was 98% (active).

**Q.** Which growth inhibition does the source give for `O=[N+]([O-])c1cccc2nc3ccccc3c(NCCCN3CCOCC3)c12` here?
**A.** The growth inhibition was 98% (active).

**Q.** With `C=CC(C)(O)CCC1C(=C)C(O)CC2C(C)(C)CCCC12C` (centres undefined) as the molecule, how does the growth inhibition read?
**A.** The growth inhibition was 66%.

**Q.** For `CN1c2ccc(Cl)cc2C(=O)NC1c1ccc([N+](=O)[O-])s1` (centres undefined), which growth inhibition is on record?
**A.** Its growth inhibition is 96% (active).

**Q.** With `[O-][n+]1c2ccc(O)cc2nc2ccc(Br)cc21` as the molecule, how does the growth inhibition read?
**A.** Its growth inhibition is 87% (active).

**Q.** With `O=C1c2ccccc2-c2nc3ccccc3nc21` as the molecule, how does the growth inhibition read?
**A.** The growth inhibition was 61%.

**Q.** For `CCCCN1C(=O)N(c2ccc(OCC)cc2)C2N(CCCC)C1C(C)(C)C2(C)C` (centres undefined), which growth inhibition is on record?
**A.** The growth inhibition was 5%.

**Q.** With `CO[C@H]1C[C@](C)(O)Cc2cc3c(c(O)c21)C(=O)c1c(O)cc2c(c1C3=O)O[C@@H]1O[C@@]2(C)[C@H](O)[C@@H](N(C)C)[C@@H]1O` as the molecule, how does the growth inhibition read?
**A.** Its growth inhibition is -32%.

**Q.** Which growth inhibition does the source give for `COc1cc2c(cc1[N+](=O)[O-])C(=O)C(Br)(Br)CCC2` here?
**A.** Its growth inhibition is 97% (active).

**Q.** Which growth inhibition does the source give for `O=C1OC(CCl)CN1/N=C/c1ccc([N+](=O)[O-])o1` (centres undefined) here?
**A.** The growth inhibition was 25%.

**Q.** With `CN(C)CCOc1ccc2c(c1)C/C(=C/c1ncc([N+](=O)[O-])n1C)C2=O` as the molecule, how does the growth inhibition read?
**A.** The growth inhibition was 62%.

**Q.** For `CCCCCCCCCCCCCCCCCCN(C)CC(COP(=O)([O-])OCC[N+](C)(C)C)OC` (centres undefined), which growth inhibition is on record?
**A.** Its growth inhibition is 98% (active).

**Q.** For `CC(C)c1ccccc1NC(=O)/C(Cl)=C(\Cl)C(=O)O`, which growth inhibition is on record?
**A.** Its growth inhibition is 94% (active).

**Q.** Which growth inhibition does the source give for `O=[N+]([O-])C(=C(Sc1ccccc1)Sc1ccccc1)C(Cl)=C(Cl)Cl` here?
**A.** Its growth inhibition is 74% (active).

**Q.** With `C(=C\c1ccccc1)/COc1ccccc1C(N1CCOCC1)n1nc2ccccc2n1` (centres undefined) as the molecule, how does the growth inhibition read?
**A.** Its growth inhibition is 98% (active).

**Q.** With `O=C1C(Nc2ccccc2)=C(Oc2ccccc2)C(=O)c2ccccc21` as the molecule, how does the growth inhibition read?
**A.** Its growth inhibition is -1%.

**Q.** Which growth inhibition does the source give for `CCN(CC)CCN1C(=O)c2cccc3cc(OC)cc(c23)C1=O` here?
**A.** Its growth inhibition is 1%.

**Q.** Which growth inhibition does the source give for `CN(C)Cc1cc(N=Nc2ccc(Cl)cc2)cc(CN(C)C)c1O` here?
**A.** The growth inhibition was 13%.
